Results: PubChem BioAssay AID1851 (National Center for Advancing Translational Sciences (NCATS), 2009)
Hit rate of the full screen: of about 16,000 compounds, about 5,100 (32%) were called active. Inconclusive results (about 25%) are left out. Calls come from the whole dose curve; as a rule, active = well fitted curve in the direction sought with a large enough effect; inconclusive = small, poorly fitted or top-dose-only effect, or effect the other way; inactive = no such curve, though single readings can be large or run the other way. This is one part of the list.

biological target: Cytochrome P450 3A4 (Homo sapiens) (UniProt P08684); experiment: Cytochrome panel assay with activity outcomes; settings: recombinant CYP, pro-luciferin dealkylation, luminescence, p450-cyp3a4; series mostly up to 57.1 µM
% is set by controls: 0 for no effect and ±100 for the full control effect.

Sequence of Cytochrome P450 3A4 (Homo sapiens) (P08684 whole entry, looked up): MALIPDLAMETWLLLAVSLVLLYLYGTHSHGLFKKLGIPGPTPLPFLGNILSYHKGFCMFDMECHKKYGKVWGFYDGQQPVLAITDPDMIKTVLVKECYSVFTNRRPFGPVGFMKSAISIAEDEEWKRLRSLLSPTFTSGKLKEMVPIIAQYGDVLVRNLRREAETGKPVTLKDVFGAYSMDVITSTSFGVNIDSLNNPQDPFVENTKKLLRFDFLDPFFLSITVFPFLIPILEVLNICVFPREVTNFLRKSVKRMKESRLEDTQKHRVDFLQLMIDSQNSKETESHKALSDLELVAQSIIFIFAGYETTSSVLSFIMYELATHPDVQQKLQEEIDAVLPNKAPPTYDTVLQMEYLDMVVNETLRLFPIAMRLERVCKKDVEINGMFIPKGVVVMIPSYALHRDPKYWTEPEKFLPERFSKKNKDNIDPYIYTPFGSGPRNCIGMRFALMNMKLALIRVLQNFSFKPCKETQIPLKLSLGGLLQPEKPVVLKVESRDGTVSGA

SMILES	AC50	activity, negative = inhibition
CNC(=O)c1c(I)c(C(=O)NCC(=O)Nc2c(I)c(C(=O)O)c(I)c(C(=O)NCCO)c2I)c(I)c(N(C)C(C)=O)c1I	inactive	
CC(C)N1CCN(c2ccncc2S(=O)(=O)N2CCCCC2)CC1	3.16 µM (active)	
Cc1ccc(C)c(C(=O)CN2C(=O)c3ccccc3S2(=O)=O)c1	7.94 µM (active)	
CC(C)NC[C@@H](O)COc1cccc2ccccc12	inactive	
Cc1ccccc1-c1cncnc1NCc1cccs1	0.501 µM (active)	
COCOc1ccc(Br)cc1C(=O)[C@H]1O[C@H]1c1cccc(OC)c1	3.98 µM (active)	
COc1ccc(C(=O)N/N=C2/SCC(=O)N2Cc2ccc3c(c2)OCO3)cc1OC	1.12 µM (active)	
Cc1cc(Cc2cc(Cc3cc(C)cc(C(C)(C)C)c3O)c(C)cc2C)c(O)c(C(C)(C)C)c1		-23.1% [at 11.4 µM] (inactive)
Cc1ccc(C)c(Cn2c(C(=O)OC(C)C)cc3c2ccn3C)c1	7.94 µM (active)	
CC(=O)[C@@H](C)CCO[C@@]1(C)OCC[C@@H]1C		-5.36% [at 11.4 µM] (inactive)
O=C(c1cccc(F)c1)N1CCC2(CC1)CN(Cc1ccccc1)C2	inactive	
COc1ccc(S(=O)(=O)Nc2cccc(Cl)c2)cc1OC	6.31 µM (active)	
CC(=O)NNc1cccc(Cl)n1	inactive	
COc1ccccc1CCn1c(=O)c(-c2cccs2)nc2cncnc21	3.16 µM (active)	
O=C(Nc1ccc(F)cc1)c1ccc(-n2ccnc2)nc1	0.126 µM (active)	
C[C@@H]1CCN=C(N)S1	inactive	
CCCNC(=O)OC[C@@H]1O[C@H](c2ccccc2)C=C[C@@H]1Oc1ccc(OC)cc1	3.98 µM (active)	
CN1CCCC[C@@H]1CCN1CCCCC1		-2.94% [at 11.4 µM] (inactive)
COc1ccc(C2C(C#N)=C(N)Oc3n[nH]c(C)c32)cc1CN1CCN(c2ccc(F)cc2)CC1 (stereo not drawn)	8.91 µM (active)	
CCCCOc1ccc(CN2CCC(O)CC2)cc1	inactive	
Cc1ccc2c(c1)N(CCC(=O)NCc1ccc3c(c1)OCO3)C(=O)CO2	0.112 µM (active)	

SMILES	AC50	activity, negative = inhibition
CCOC(=O)C(C)(C)[C@H](O)C(C)C		2.08% [at 11.4 µM] (inactive)
c1ccc(CNc2ncncc2-c2ccc3c(c2)OCO3)cc1	0.501 µM (active)	
Cc1cc2ccccc2n1CCNC(=O)c1ccccc1	3.98 µM (active)	
COc1cc(CNC2CCCC2)cc(Cl)c1OCc1ccccc1Cl	5.62 µM (active)	
COc1ccc(-c2cc(C(F)(F)F)nc(N3CCOCC3)n2)cc1OC	15.8 µM (active)	
CCC(=O)OCC(=O)[C@@]1(OC(=O)CC)[C@H](C)C[C@@H]2[C@H]3CCC4=CC(=O)C=C[C@]4(C)[C@]3(Cl)[C@@H](O)C[C@@]21C	inactive	
CCOc1ccc(/C(O)=C2/C(=O)C(=O)N(CCOCCO)C2c2cccnc2)cc1 (stereo not drawn)	inactive	
Cn1c(=O)c(-c2ccc(Cl)cc2)nc2cnc(Nc3ccccc3)nc21	inactive	
CCOC(=O)N/N=C1/C[C@@H](O)[C@@H](O)[C@@H]2[C@@H]3C(=O)N(Cc4ccc5c(c4)OCO5)C(=O)[C@H]3CC[C@@H]12	3.98 µM (active)	
COc1ccccc1CN(Cc1cc2cc3c(cc2[nH]c1=O)OCCO3)Cc1nnnn1Cc1ccco1	10 µM (active)	
Cc1cc2nc(C)n(CCCN)c2cc1C	inactive	
CC(C)Nc1cc(C(F)(F)F)nc(-c2ccccn2)n1	inactive	
Cc1ccc(-c2ccc(/C=N\NC(=O)c3cc4c(ccc5ccccc54)o3)o2)cc1[N+](=O)[O-]	inactive	
CCOc1ccc(NC(=O)N2CCC(C(N)=O)(N3CCCCC3)CC2)cc1	inactive	
COc1ccc(CCNC(=O)c2ccc3c(=O)n(Cc4ccco4)c(=S)[nH]c3c2)cc1OC	0.631 µM (active)	
O=C1[C@H]2[C@H]3[C@H](O)[C@H](O)C/C(=N/OCc4ccccc4)[C@@H]3CC[C@@H]2C(=O)N1Cc1ccc2c(c1)OCO2	2 µM (active)	
COCCNc1nc(-c2ccc(N(C)C)cc2)nc2ccccc12	12.6 µM (active)	
O=C(CC(=O)NN=C1CCCC1)NCCc1ccccc1		4.31% [at 2.29 µM] (inactive)
N=C(N)[C@H](N=Nc1ccccc1)C(N)=O		-11.5% [at 11.4 µM] (inactive)
Nc1nccc(Nc2ccc(S(N)(=O)=O)cc2)n1		-5.22% [at 11.4 µM] (inactive)
C=CCn1c(Cc2ccc(OC)cc2)nnc1SCC(=O)c1cccc([N+](=O)[O-])c1	1.41 µM (active)	

SMILES	AC50	activity, negative = inhibition
O=C(Oc1ccccc1[N+](=O)[O-])c1cccnc1	inactive	
Nc1nonc1-n1nncc1-c1ccccc1	15.8 µM (active)	
CCOc1c2ccc(C(=O)NCCc3cccs3)cc2nn1CC		-0.473% [at 2.29 µM] (inactive)
Cc1ccc(C(=O)N/C(=C/C=C/c2ccccc2)C(=O)NCc2ccco2)cc1	5.01 µM (active)	
CC(=O)Nc1cccc(NC(=O)C2CCCN2C(=O)Nc2ccccc2C)c1 (stereo not drawn)		0.0054% [at 11.4 µM] (inactive)
COc1cccc(/C=N/NC(=O)c2c(-c3ccccc3)noc2C)c1		-3.56% [at 2.29 µM] (inactive)
CC[C@H](CN(C)C)C(=O)c1ccco1		-7.24% [at 11.4 µM] (inactive)
Cc1nc(S(=O)(=O)N2CCOCC2)c(C#N)c(C)c1Cl	inactive	
CCc1nc(SCC(=O)N2CCCc3ccccc32)c2oc3ccccc3c2n1	15.8 µM (active)	
CCOC(=O)c1nnn(-c2nonc2N)c1-c1ccccc1	15.8 µM (active)	
Nc1nc2c(c(=O)[nH]1)CN(CCCN1CCOCC1)CN2		-5.39% [at 11.4 µM] (inactive)
CC(C)OC(=O)c1cc2c(OC[C@@H](O)CNC(C)(C)C)cccc2[nH]1	inactive	
O=S(=O)(Nc1ccc2c(c1)OCCO2)c1cccc2cccnc12	15.8 µM (active)	
Cc1onc(-c2c(F)cccc2Cl)c1C(=O)N[C@@H]1C(=O)N2[C@H]1SC(C)(C)[C@H]2C(=O)O		-13.2% [at 11.4 µM] (inactive)
CC1(C)CCCN(C(=O)c2coc(=O)c(Br)c2)C1	inactive	
CC1CCCN(C/C=C/c2ccccc2[N+](=O)[O-])C1 (stereo not drawn)	inactive	
Cc1ccc(/C=N\NC(=O)c2cc(OCC(F)(F)F)ccc2OCC(F)(F)F)cc1	inactive	
O=C(Nc1ncc(Cc2ccccc2)s1)C1COc2ccccc2O1 (stereo not drawn)	inactive	
O=C(NCCCn1ccnc1)Nc1ccc(Cl)cc1	0.398 µM (active)	
COc1ccc2nc(N3C(=O)CC(Cc4ccc(Cl)cc4)C3=O)sc2c1 (stereo not drawn)	inactive	
COc1ccc(O[C@H]2C=C[C@@H](c3ccccc3)O[C@H]2COC(=O)CC/C(C)=N\O[C@@H](C)c2cn([C@H]3COC[C@H]3O)nn2)cc1	3.98 µM (active)	
